Source: PubChem BioAssay (NCI)
The panel holds about 83,000 compounds, 20% with a hit somewhere; the sample as a whole holds those more often.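 Results are percent growth after 48 hours of single-concentration exposure. 100 means growth as in untreated cells, lower positive values show inhibition; negative values down to -100 show cell death.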 Active and inactive are the calls of the source. How the source made its calls: active means growth percent below 10; inactive means the rest.

How the values were obtained:
Experiment in all cases: NCI-60 one-dose screen, 48 h (100 = growth as untreated, 0 = no growth, -100 = all killed)
[1] = system: NCI-H226 lung; conditions: 10 µM unless noted
[2] = system: MALME-3M melanoma; conditions: 10 µM unless noted
[3] = system: SF-295 CNS; conditions: 10 µM unless noted
[4] = system: UACC-257 melanoma; conditions: 10 µM unless noted
[5] = system: M14 melanoma; conditions: 10 µM unless noted
[6] = system: PC-3 prostate; conditions: 10 µM unless noted
[7] = system: SK-MEL-5 melanoma; conditions: 10 µM unless noted
[8] = system: LOX IMVI melanoma; conditions: 10 µM unless noted
[9] = system: CAKI-1 renal; conditions: 10 µM unless noted
[10] = system: A498 renal; conditions: 10 µM unless noted
[11] = system: CCRF-CEM leukemia; conditions: 10 µM unless noted
[12] = system: MOLT-4 leukemia; conditions: 10 µM
[13] = system: RPMI-8226 leukemia; conditions: 10 µM unless noted
[14] = system: OVCAR-8 ovarian; conditions: 10 µM unless noted
[15] = system: HS 578T breast; conditions: 10 µM unless noted
[16] = system: BT-549 breast; conditions: 10 µM
[17] = system: HCT-116 colon; conditions: 10 µM unless noted
[18] = system: HCC-2998 colon; conditions: 10 µM unless noted
[19] = system: RXF 393 renal; conditions: 10 µM unless noted
[20] = system: OVCAR-3 ovarian; conditions: 10 µM unless noted

Measured: growth

CCCCCN(CCCCC)CC(O)c1ccc(C)c(Cl)c1 (stereo not given)
inactive: [1] 84.4% | [2] 105% | [3] 87% | [4] 95.4% | [5] 96% | [6] 91.8% | [7] 103% | [8] 96.3% | [9] 98.2% | [10] 78.5% | [11] 99% | [12] 110% | [13] 91.8% | [14] 102% | [15] 102% | [16] 107% | [17] 82.1% | [18] 107%

CC12CC[C@H](O)C=C1/C(=N/O)CC1C2CCC2(C)C1CC[C@@H]2O (stereo not given in full)
inactive: [1] 97.1% | [2] 80.3% | [19] 104% | [4] 111% | [7] 103% | [8] 94.3% | [9] 84% | [14] 107% | [16] 85% | [17] 93.3% | [18] 99.3%

CCC[CH2][Sn]1([CH2]CCC)[O]C(=O)c2cccc([N+](=O)[O-])c2C(=O)[O]1
active: [1] -83.1% | [2] -88.4% | [19] -95.2% | [3] -36.9% | [4] -94.1% | [5] -89.2% | [6] -67.5% | [7] -89.8% | [8] -72% | [9] -93.4% | [10] -94.5% | [11] -47.7% | [12] -24.4% | [13] -40.5% | [14] -93.1% | [20] -99.3% | [15] -11.6% | [16] -99.6% | [17] -100% | [18] -84.7%

NC(=O)C(Cl)Cl
inactive: [2] 96.6% | [3] 98.3% | [4] 94.8% | [5] 112% | [6] 97.5% | [9] 98.1% | [10] 106% | [12] 109% | [13] 105% | [14] 99.9% | [20] 110% | [15] 117% | [16] 111% | [17] 107% | [18] 120%
active: [11] -19.9%

COc1cc(NCCCCCN=C(N)N)c2ncccc2c1
active: [12] 4.38% | [20] 0.151% | [17] 6.08%
inactive: [2] 19.6% | [3] 61.1% | [4] 79.7% | [5] 99.3% | [6] 23.4% | [8] 66.4% | [9] 104% | [10] 89.6% | [11] 39.8% | [13] 58.2% | [14] 32.6% | [16] 38.7% | [18] 55.9%

C[C@]12C[C@H](O)[C@H]3[C@@H](CCC4=CC(=O)CC[C@@]43C)[C@@H]1CC[C@@H]2O
inactive: [19] 109% | [3] 85.6% | [5] 98.4% | [6] 95.3% | [7] 100% | [8] 96% | [9] 88% | [10] 116% | [11] 97.3% | [12] 103% | [13] 98.3% | [14] 114% | [20] 112% | [15] 105% | [16] 104% | [18] 95.3%

N#C[Se]CCN1C(=O)C2C(C1=O)[C@H]1C=C[C@@H]2S1 (stereo not given in full)
active: [1] -54.6% | [2] -40.5% | [19] -52.2% | [3] -34.8% | [5] -13.6% | [6] 5.36% | [7] -52.8% | [8] -46% | [9] -98.7% | [11] 8.31% | [12] 4.47% | [13] -10.4% | [14] -19.3% | [20] -64.6% | [15] -10.3% | [16] -81% | [17] -35.4%
inactive: [4] 10.9% | [18] 67.4%

CCOC(=O)C1(c2ccccc2)CCN(CC(=O)c2ccc(NC(C)=O)cc2)CC1
inactive: [1] 107% | [19] 124% | [3] 110% | [4] 104% | [5] 93.6% | [6] 86.8% | [7] 103% | [8] 88.8% | [9] 95.4% | [10] 94.5% | [11] 99.3% | [12] 102% | [13] 88.3% | [14] 110% | [20] 128% | [15] 113% | [16] 97% | [17] 97.7%

Oc1ccc(Br)cc1CN1CCN(Cc2ccc(Cl)cc2)CC1
inactive: [19] 76.7% | [4] 86.7% | [5] 85.9% | [6] 54% | [8] 19.7% | [9] 59.5% | [10] 105% | [11] 26.7% | [12] 56.1% | [13] 16.7% | [14] 60.6% | [20] 67.8% | [15] 80.9% | [16] 86.3% | [17] 22.2%
active: [7] -3.7%
